POLH inh – qHTS for Inhibitors of Polymerase Eta | AID 588591, 2011 | 1.2% of 390,000 active | recombinant Pol eta, fluorescent DNA replication assay | DNA polymerase eta (Homo sapiens), Q9Y253 | Potency, µM (series often up to 114 µM), without a hit: at the top dose activity change, negative = inhibition, hits mostly inhibitors; also: potency is read from the fitted curve at half-maximal effect; % is scaled to controls: 0 for no effect and ±100 for the full control effect
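Pol eta (10 nM) was preincubated with compounds for 15 min at room temperature, after which fluorescent replication substrate (50 nM final) was added to start the reaction. Fluorescence was read kinetically at 0 and 10 min.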
Pol beta inh – qHTS Assay for Inhibitors of DNA Polymerase Beta. Pol beta primer extension/strand displacement, fluorescence kinetic. 1.3% of 340,000 active. P06746. AID 485314, 2010. Potency, µM (doses to about 114 µM), for the others: top-dose activity change, negative = inhibition, hits mostly inhibitors; also: potency is read from the fitted curve at half-maximal effect; % is scaled to controls: 0 for no effect and ±100 for the full control effect
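Curves were derived by four-parameter Hill fits of normalized qHTS data. The kinetic fluorescent primer-extension read was taken at 0 and 10 min after 50 nM substrate, following a 15 min room-temperature preincubation of 10 nM enzyme with compounds.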
Pol kappa inh – qHTS for Inhibitors of Polymerase Kappa. purified Pol kappa, fluorescent DNA synthesis assay, 10 min. Potency, µM (titrated, usually from 107 µM), for inactives: top-dose activity, negative = inhibition, actives largely listed as inhibitors. 0.53% of 400,000 active. AID 588579, 2011; also: potency is read from the fitted curve at half-maximal effect; % is scaled to controls: 0 for no effect and ±100 for the full control effect
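Kinetic fluorescence screen: compound preincubated 15 min RT with 10 nM enzyme; 50 nM substrate (final) initiates; reads at 0/10 min.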
PI5P4Ka inh – qHTS for Inhibitors of phosphatidylinositol 5-phosphate 4-kinase (PI5P4K) | 1.2% of 330,000 active | PI5P4Kalpha enzyme, ADP-Glo luminescence, 60 min; stronger effect = lower value | max response, % | Phosphatidylinositol 5-phosphate 4-kinase type-2 alpha (Homo sapiens), P48426; active = max response of -50% or lower; inconclusive = between -30% and -50%; inactive = -30% or higher; also: value at the top dose of about 77 µM; % is scaled to controls: 0 for no effect and ±100 for the full control effect
Target sequence (P48426 whole entry, looked up): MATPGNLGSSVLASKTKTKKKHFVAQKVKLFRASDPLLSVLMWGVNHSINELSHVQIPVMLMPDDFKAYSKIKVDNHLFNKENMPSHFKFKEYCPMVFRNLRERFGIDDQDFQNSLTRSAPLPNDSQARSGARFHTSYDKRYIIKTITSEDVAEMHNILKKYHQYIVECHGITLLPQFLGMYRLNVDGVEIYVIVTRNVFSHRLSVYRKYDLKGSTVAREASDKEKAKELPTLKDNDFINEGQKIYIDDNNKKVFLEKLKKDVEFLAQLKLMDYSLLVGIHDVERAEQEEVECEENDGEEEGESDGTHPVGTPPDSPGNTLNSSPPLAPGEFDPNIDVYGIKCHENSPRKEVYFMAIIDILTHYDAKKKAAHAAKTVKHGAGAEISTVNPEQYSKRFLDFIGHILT
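ADP-Glo luminescence end-point read after a 60 min room-temperature kinase reaction of PI5P4Kalpha plus substrate, initiated with ATP at 5 microM final. Buffer: 0.038 M HEPES pH 7.4, EGTA, 0.1% CHAPS, 5% DMSO.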
Pol iota inh – qHTS for Inhibitors of Polymerase Iota | Potency, µM (series often up to 115 µM), inactives show top-dose activity, negative = inhibition, hits mostly inhibitors | AID 588590, 2011 | 1% of 390,000 active | Pol iota fluorescent replication assay, 10 min | DNA polymerase iota (Homo sapiens), Q9UNA4; also: potency is read from the fitted curve at half-maximal effect
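Pol iota at 10 nM preincubated 15 min with compounds at room temperature; reaction started with fluorescent substrate, 50 nM final. Fluorescence read kinetically at 0 and 10 min; buffer-only wells as negative control.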
12-LOX inh – Primary qHTS assay for inhibitors of human arachidonate 12S-lipoxygenase (ALOX12): Round 2. purified 12hLO, xylenol orange hydroperoxide absorbance. 1.1% of 580,000 active. Polyunsaturated fatty acid lipoxygenase ALOX12 (Homo sapiens), P18054. Potency, µM (series often up to 108 µM), without a hit: at the highest dose activity change, negative = inhibition, actives largely listed as inhibitors; also: potency is read from the fitted curve at half-maximal effect; % is scaled to controls: 0 for no effect and ±100 for the full control effect
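Hydroperoxide product was detected by ferrous iron/xylenol orange as the 573 to 405 nm absorbance ratio. Arachidonic acid at 40 uM (final) was turned over for 30 min at room temperature by 150 nM human 12hLO, pH 7.0 Hepes buffer, after 15 min compound preincubation.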
* = called active by the depositor; ? = inconclusive; . = no result shown; [ ] = remark or other dose. Sampled rows, rich in hits. Any-hit rate of the full collection: about 2.9%. Unless noted, calls follow the shape of the dose curve; as a rule, active = well fitted inhibition curve with a large enough effect; inconclusive = small, poorly fitted or top-dose-only effect, or another doubt; inactive = no such curve, though single readings can be large or run the other way.

SMILES	POLH inh	Pol beta inh	Pol kappa inh	PI5P4Ka inh	Pol iota inh	12-LOX inh
CN(Cc1cccnc1)C(=O)CCC[C@H]1NC[C@@H]2C[C@H]1CN(Cc1ccccc1)C2	.	.	.	.	.	17%
CCCC(=O)Nc1ccc2oc(-c3ccc(Br)c(C)c3)nc2c1	.	.	.	.	.	-6%
O=C1C(Cl)=C(N2CCN(c3ccccc3[N+](=O)[O-])CC2)C(=O)c2ccccc21	?	28%	-6%	-1	7.9µM*	-19%
C[C@@H](O)[C@H](Nc1ncnc2sc3c(c12)CCCC3)C(=O)O	.	.	.	.	.	-15%
Cc1ccc(S(=O)(=O)N2[C@@H](c3ccc(Br)cc3)C(C(=O)O)=CC[C@H]2c2cccc(Cl)c2)cc1	-9%	.	-13%	3	-13%	?
O=C(COC(=O)c1cc(-c2cccs2)nc2ccccc12)NCC(F)(F)F	.	.	.	.	.	-70%
O=C1c2c(nc(COc3ccc(F)cc3F)n2Cc2ccccc2)NCCN1CCOc1ccccc1	.	.	.	.	.	19%
CCOc1cccc(C(=O)c2ccc(O)c(O)c2O)c1	.	.	4.5µM*	.	.	.
O=C(O)Cn1c2ccccc2c2n[nH]c(=S)nc21	-13%	-2%	-32%	-56*	?	-8%
O=C(NCc1nc(-c2ccccc2)no1)Nc1cccc2ccccc12	.	.	.	.	.	-24%
COc1ccc(CN2CCSc3sccc3C2=O)cc1	-2%	79µM*	-7%	0	-16%	-1%
O=C(CNc1cc(Cl)ccc1N1CCOCC1)Nc1ccccc1C(=O)c1ccccc1	.	.	.	.	.	1%
O=C(O)c1ccccc1-c1ccccc1C(=O)Nc1ccc2c(c1)[nH]c(=O)c1ccccc12	50µM*	12%	-10%	?	232%	-11%
O=C1C=CC(=O)C(C2=C3C(=O)N(CCc4ccccc4)CC(=O)N3CCC2)=C1	-13%	2%	-23%	-72*	?	40µM*
CCCN(C(=O)/C=C/c1nc2ccccc2s1)C1CCS(=O)(=O)C1 (configuration not stated)	-5%	.	-7%	?	-15%	-8%
O=c1cc(-c2ccc(O)cc2)oc2c1ccc1ccccc12	56µM*	.	11%	3	-18%	-9%
Cc1c(C(=O)N(Cc2nc3ccccc3c(=O)[nH]2)C(C)C)oc2ccc(Br)cc12	.	.	.	.	.	45µM*
COc1ccc(-c2ccc(=O)n(CC(=O)NCc3ccco3)n2)cc1	?	50µM*	-4%	-18	?	-43%
C/C(=N\NC(=O)CSc1nc(C)[nH]c1[N+](=O)[O-])c1ccc(F)cc1	-4%	4%	-3%	-67*	24%	85%
Cc1ccc(-c2cc(C(=O)OCC(=O)NC34CC5CC(CC(C5)C3)C4)c3ccccc3n2)o1	.	.	.	.	.	1.3µM*
Cc1ccc(Nc2nc(-c3ccccc3)c(C(=O)Nc3cccnc3)s2)c(C)c1	.	.	.	.	.	7%
COc1ccccc1-c1[nH]nc2ncc(-c3ccccc3C)nc12	.	.	.	.	.	23%[176 µM]
CC1(C)Cc2c(c(-c3ccco3)[nH]c(=O)c2C#N)CS1	?	28µM*	-32%	-16	28µM*	?
Clc1ccccc1-c1nc(NCc2cccs2)c2ccccc2n1	.	.	32µM*	.	.	?
CSc1nnnn1-c1cccc(NC(=O)c2ccccc2Br)c1	.	.	.	.	.	0%
SMILES	POLH inh	Pol beta inh	Pol kappa inh	PI5P4Ka inh	Pol iota inh	12-LOX inh
Nc1nccnc1C(=O)NCCc1cccnc1	.	.	.	.	.	16%
N#Cc1c(-c2ccccc2)nc(SCc2ccc(Cl)cc2)[nH]c1=O	79µM*	?	-2%	4	?	?
CCCCc1ccc(-n2nnnc2SCC(=O)Nc2ccc(NC(C)=O)cc2)cc1	.	.	.	.	.	-3%
CC1(NC(=O)/C=C/c2nc3ccccc3s2)CCS(=O)(=O)C1 (configuration not stated)	50µM*	.	79µM*	-56*	40µM*	?
Cc1noc2c(NCC3CCOCC3)cc(-c3ccc(F)cc3)nc12	.	.	.	.	.	56µM*
O=C(Nc1cccc([N+](=O)[O-])c1)c1ccc2ccccc2c1O	-3%	40µM*	-12%	0	2%	0%
CC(C)(C)c1ccc(NC(=O)c2cccc(CN3CCCC3=O)c2)cc1	.	.	.	.	.	11%
CCN(CC)C(=O)Cn1nnnc1-c1ccc(Br)cc1	.	.	.	.	.	12%
CC(=O)C1=C(O)C(=O)N(CCc2c[nH]c3ccccc23)C1c1ccco1 (configuration not stated)	-16%	32µM*	-11%	-5	?	?
COc1ccc(CN2CCC(Oc3cc(C(=O)NC4CC4)ccc3OC)CC2)c(O)c1	-5%	3%	?	7	79µM*	16%
O=c1[nH]c2ccccc2c(O)c1O	6%	46%	3%	-96*	?	?
CN(C)CCNC(=O)/C(=C/c1ccc(-c2ccc(Cl)cc2Cl)o1)NC(=O)c1ccccc1	-28%	-15%	-10%	1	8%	45µM*
COc1cc(/C=C2\C(=N)N3N=C(S(C)(=O)=O)SC3=NC2=O)ccc1OCCOc1ccccc1C	50µM*	50µM*	-17%	-57*	49%	?
Cc1ccccc1C(=O)Nc1ccc2c(c1)OCCO2	-17%	5%	-7%	-9	?	0%
COC(=O)CCCC1=CC2=CC(=O)C(C)(OC(=O)c3cccs3)C(=O)C2=CN1CCCOC(C)C (configuration not stated)	-17%	16%	-4%	2	25µM*	-7%
COc1ccccc1N1CCN(C(=O)c2[nH]c(C(F)(F)F)nc2-c2ccccc2)CC1	.	.	.	-2	.	1%
Oc1c(Br)cc(/C=N/n2c(-c3ccccc3)n[nH]c2=S)cc1Br	-14%	-9%	-11%	-92*	164%	22µM*
COc1cc(C=O)ccc1OCCOCCOc1c(C)cc(Cl)cc1Cl	-12%	10µM*	-5%	3	2%	110%
O=C(OCc1cccc([N+](=O)[O-])c1)c1c2c(nc3ccccc13)CCCCC2	.	.	.	.	.	0%
Cc1ccc(-n2nc3ccc(N)cc3n2)cc1C	-3%	19%	-1%	14	87%	45µM*
Cc1ccc(S(=O)(=O)Nc2cc(=O)[nH]c(SCC(=O)Nc3ccccc3Cl)n2)cc1	-21%	?	5%	-1	-14%	?
Cc1noc(C)c1COc1ccc(C(=O)OCC(=O)N2CC(=O)Nc3ccccc32)cc1	-6%	3%	-11%	.	-8%	24%
COC1CCN(C(=O)c2ccnc(-c3nnc4ccc(N5CCOCC5)nn34)c2)CC1	.	.	.	.	.	100µM*

Source: PubChem BioAssay (National Center for Advancing Translational Sciences (NCATS))
